Results filed as inconclusive are left out. Active and inactive are the calls of the source. Rule for the calls, unless noted: active = hit-call score of the fitted dose curve at least 0.9, where 1 is the maximum; inactive = score below 0.9.
Assays:
[1] = ATG_CRE_CIS: Attagene CIS-FACTORIAL HepG2 Assay for human cAMP Responsive Element (CRE) binding protein 3 (AID 2282926); settings: HepG2 CRE cis-reporter, Attagene multiplexed mRNA; actives raise or lower the signal
Outline: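 Endogenous transcription factor activity read via CRE-regulated reporter transcripts in transfected HepG2 cells. After 24 h exposure, RNA was reverse-transcribed, amplified, fluorescently labelled and sized by capillary electrophoresis; gain or loss fitted against DMSO.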

[2] = ATG_DR4_LXR_CIS: Attagene CIS-FACTORIAL HepG2 Assay for human Liver X Receptor (LXR), DR4 submotif (AID 2282929); settings: HepG2 Attagene DR4 cis-reporter, mRNA transcription; actives raise or lower the signal
Outline: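 Fluorescence intensity of labelled reporter cDNA fragments, separated by capillary electrophoresis, gives the signal. HepG2 cells bearing cis-regulated reporter constructs were treated 24 h; activity fitted bidirectionally relative to DMSO negative control.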

[3] = ATG_AP_2_CIS: Attagene CIS-FACTORIAL HepG2 Assay for human Activator Protein 2 (AP-2) (AID 2282932); settings: HepG2 AP-2 cis-reporter, Attagene transcription factor profiling; actives raise or lower the signal
Outline: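 Assay in transfected HepG2 with promoter-regulated reporters, 24 h incubation after dosing. Signal is reporter mRNA fluorescence (RT-PCR, capillary electrophoresis), analysed for both increases and decreases relative to DMSO controls.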

[4] = ATG_BRE_CIS: Attagene CIS-FACTORIAL HepG2 Assay for human Bone Morphogenetic Protein (BMP) Response Element (BRE) (AID 2282933); settings: HepG2 BMP response element reporter, Attagene transcription factor profiling; actives raise or lower the signal
Outline: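 Transient MRTU transfection of human HepG2 liver cells; 24 h compound treatment; total RNA isolated, reverse-transcribed, PCR-amplified, 6-FAM labelled, HpaI-cut, capillary electrophoresis. DMSO = negative control/baseline, bidirectional fit.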

[5] = target: Transcription factor E2F1 (Homo sapiens) (UniProt Q01094); assay: ATG_E2F_CIS: Attagene CIS-FACTORIAL HepG2 Assay for human E2F Transcription Factor 1 (AID 2282935); settings: HepG2 Attagene cis-reporter, E2F reporter RNA transcripts; actives raise or lower the signal
Outline: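 In this cis-factorial format, endogenous factor activity drives transfected reporters in HepG2; transcripts collected at 24 h are quantified by fluorescence after RT-PCR and capillary separation.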

[6] = ATG_E_Box_CIS: Attagene CIS-FACTORIAL HepG2 Assay for human Enhancer Box (E-box) (AID 2282936); settings: HepG2 E-box cis-reporter transcription, actives raise or lower the signal
Outline: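 Measured 24 h post-dosing in HepG2 cells transfected with multiple cis-regulated reporter units, signal being reporter mRNA induction detected by fluorescent RT-PCR with capillary electrophoresis; gain or loss fitted against DMSO.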

[7] = ATG_M_19_CIS: Attagene CIS-FACTORIAL HepG2 Assay for M19 Transcription Factor (Internal Marker) (AID 2282939); settings: HepG2 Attagene CIS-FACTORIAL M19 internal marker reporter; actives raise or lower the signal
Outline: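 Transfect HepG2 with MRTU reporter library → dose chemical, 24 h → isolate total RNA, reverse-transcribe with oligo(dT) → PCR, 6-FAM label, HpaI cut (2 h, 37 C) → capillary electrophoresis. Bidirectional fit vs DMSO.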

[8] = ATG_Ets_CIS: Attagene CIS-FACTORIAL HepG2 Assay for human Erythroblast Transformation Specific (ETS) (AID 2282941); settings: HepG2 ETS cis-reporter transcription, actives raise or lower the signal
Outline: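 Bidirectional fit versus DMSO of reporter mRNA signal, detected by RT-PCR and capillary electrophoresis in HepG2 cells transiently transfected with cis-element reporters and dosed 24 h.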

[9] = target: Hepatocyte nuclear factor 3-beta (Homo sapiens) (UniProt Q9Y261); assay: ATG_FoxA2_CIS: Attagene CIS-FACTORIAL HepG2 Assay for human Forkhead box A2 (FOXA2) (AID 2282942); settings: HepG2 cis-reporter transcription factor activity, 24 h; actives raise or lower the signal
Outline: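 Reporter transcript induction is measured by fluorescence after capillary electrophoresis of RT-PCR products from HepG2 cells exposed 24 h. Cis-regulated reporter units report endogenous factor activity; curves fitted both directions against DMSO.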

[10] = ATG_FoxO_CIS: Attagene CIS-FACTORIAL HepG2 Assay for human Forkhead box O (FoxO) (AID 2282943); settings: HepG2 Attagene cis-reporter, FoxO element, mRNA; actives raise or lower the signal
Outline: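 Values reflect reporter mRNA induction or loss in HepG2 cells 24 h post-dosing, fitted bidirectionally with DMSO as negative control and baseline. Detection used RT-PCR and fluorescence capillary electrophoresis.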

[11] = ATG_GATA_CIS: Attagene CIS-FACTORIAL HepG2 Assay for human GATA Binding Protein (AID 2282944); settings: HepG2 GATA cis-element reporter, Attagene multiplex mRNA; actives raise or lower the signal
Outline: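 Transient MRTU transfection, HepG2, 24 h compound exposure. Total RNA → oligo(dT) RT → PCR → 6-FAM primer extension → HpaI cut → CE. Bidirectional fit vs DMSO.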

[12] = ATG_M_32_CIS: Attagene CIS-FACTORIAL HepG2 Assay for M32 Transcription Factor (Internal Marker) (AID 2282949); settings: HepG2 Attagene cis-factorial M32 reporter, mRNA; actives raise or lower the signal;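 note: background control marker of the multiplexed CIS panel rather than a real target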
Outline: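 Using DMSO as baseline, bidirectional curve fits were applied to reporter mRNA signals. These came from transiently transfected HepG2 cells exposed for 24 h, with RNA analysed by RT-PCR, FAM primer extension, HpaI digestion and CE.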

[13] = target: Heat shock factor protein 1 (Homo sapiens) (UniProt Q00613); assay: ATG_HSE_CIS: Attagene CIS-FACTORIAL HepG2 Assay for human Heat Shock Transcription Factor 1 (HSE) (AID 2282953); settings: HepG2 HSE cis-reporter, Attagene RNA transcription; actives raise or lower the signal
Outline: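 HepG2, transient MRTU transfection, cis-promoter reporters (endogenous TF activity). 24 h compound. RNA → oligo(dT) RT → PCR → 6-FAM primer extension → HpaI cut → CE. Bidirectional fit vs DMSO.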

[14] = ATG_PXRE_CIS: Attagene CIS-FACTORIAL HepG2 Assay for human Pregnane X Receptor Element (PXRE) (AID 2282957); settings: HepG2 Attagene CIS-FACTORIAL PXRE reporter, mRNA; actives raise or lower the signal
Outline: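 Reporter transcripts under endogenous PXR-responsive cis-regulation quantified from total RNA of transfected HepG2 cells 24 h post-dosing, via RT-PCR with fluorescent primer extension and capillary electrophoresis. Gain or loss of signal fitted against DMSO baseline.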

[15] = ATG_Sox_CIS: Attagene CIS-FACTORIAL HepG2 Assay for human SRY-box transcription factor (SOX) (AID 2282960); settings: HepG2 Attagene cis-factorial SOX reporter, mRNA; actives raise or lower the signal
Outline: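 Measures mRNA induction of a SOX1-associated reporter in HepG2 after 24 h dosing. Fluorescently labelled RT-PCR fragments are separated by capillary electrophoresis, and gain or loss relative to DMSO control is fitted.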

[16] = target: Transcription factor Sp1 (Homo sapiens) (UniProt P08047); assay: ATG_Sp1_CIS: Attagene CIS-FACTORIAL HepG2 Assay for human Specificity Protein 1 (Sp1) (AID 2282961); settings: HepG2 Sp1 cis-reporter transcription, actives raise or lower the signal
Outline: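 Cells: HepG2, transiently transfected with cis-regulated multiplexed reporters. Exposure: 24 h. Detection: reporter transcripts amplified, fluorescently labeled, restriction-digested and sized by capillary electrophoresis. Analysis: bidirectional fit relative to DMSO.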

[17] = ATG_SREBP_CIS: Attagene CIS-FACTORIAL HepG2 Assay for human Sterol Regulatory Element Binding (SREBP) (AID 2282962); settings: HepG2 Attagene cis-factorial SREBP reporter, mRNA; actives raise or lower the signal
Outline: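 In this cis-format assay, HepG2 liver cells express reporters controlled by promoter elements responsive to native transcription factors. Exposure lasts 24 h; reporter mRNA fluorescence from capillary electrophoresis gives the signal, fitted bidirectionally against DMSO.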

[18] = target: Signal transducer and activator of transcription 3 (Homo sapiens) (UniProt P40763); assay: ATG_STAT3_CIS: Attagene CIS-FACTORIAL HepG2 Assay for human Signal Transducer and Activator of Transcription 3 (STAT3) (AID 2282963); settings: HepG2, Attagene cis-factorial STAT3 reporter transcription; actives raise or lower the signal
Outline: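 Uses human liver HepG2 transiently carrying cis-regulated reporter transcription units. Following 24 h dosing, reporter mRNA induction was detected by RT-PCR and capillary electrophoresis, analysed bidirectionally versus DMSO.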

[19] = ATG_TA_CIS: Attagene CIS-FACTORIAL HepG2 Assay for human TA Basal Promoter (AID 2282964); settings: HepG2 Attagene CIS-factorial TA basal promoter reporter; actives raise or lower the signal
Outline: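 Read-out: fluorescent reporter-transcript fragments resolved by capillary electrophoresis after RT-PCR and HpaI digestion. Source: HepG2 cells carrying transiently transfected multi-reporter cis constructs, treated 24 h. Endpoint fitted bidirectionally relative to DMSO.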

[20] = target: Androgen receptor (Homo sapiens) (UniProt P10275); assay: ATG_AR_TRANS: Attagene TRANS-FACTORIAL HepG2 Assay for human Androgen Receptor (AR) (AID 2282973; active = hit-call score of the fitted dose curve at least 0.9, where 1 is the maximum); settings: HepG2 Attagene TRANS-FACTORIAL AR reporter transcription
Outline: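 Transcriptional activity of an exogenous AR–Gal4 fusion read as GAL4-UAS reporter transcript levels in transfected human HepG2 cells after 24 h dosing. Detection via RT-PCR, 6-FAM labelling, HpaI digest and capillary electrophoresis; increase over DMSO baseline.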

Measured: AC50

Chain of Transcription factor E2F1 (Homo sapiens) (Q01094 whole entry, looked up): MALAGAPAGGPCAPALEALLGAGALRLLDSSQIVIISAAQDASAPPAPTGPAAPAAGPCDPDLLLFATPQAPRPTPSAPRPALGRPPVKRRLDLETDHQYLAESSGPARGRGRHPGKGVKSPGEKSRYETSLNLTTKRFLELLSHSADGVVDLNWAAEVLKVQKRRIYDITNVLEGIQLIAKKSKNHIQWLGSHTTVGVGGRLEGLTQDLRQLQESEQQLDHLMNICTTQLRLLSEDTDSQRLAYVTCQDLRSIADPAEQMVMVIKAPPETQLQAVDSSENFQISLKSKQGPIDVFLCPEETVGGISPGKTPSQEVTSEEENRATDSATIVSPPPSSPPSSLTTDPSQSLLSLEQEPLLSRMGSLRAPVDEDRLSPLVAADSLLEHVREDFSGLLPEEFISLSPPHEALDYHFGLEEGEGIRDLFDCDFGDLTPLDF
Chain of Transcription factor Sp1 (Homo sapiens) (P08047 whole entry, looked up): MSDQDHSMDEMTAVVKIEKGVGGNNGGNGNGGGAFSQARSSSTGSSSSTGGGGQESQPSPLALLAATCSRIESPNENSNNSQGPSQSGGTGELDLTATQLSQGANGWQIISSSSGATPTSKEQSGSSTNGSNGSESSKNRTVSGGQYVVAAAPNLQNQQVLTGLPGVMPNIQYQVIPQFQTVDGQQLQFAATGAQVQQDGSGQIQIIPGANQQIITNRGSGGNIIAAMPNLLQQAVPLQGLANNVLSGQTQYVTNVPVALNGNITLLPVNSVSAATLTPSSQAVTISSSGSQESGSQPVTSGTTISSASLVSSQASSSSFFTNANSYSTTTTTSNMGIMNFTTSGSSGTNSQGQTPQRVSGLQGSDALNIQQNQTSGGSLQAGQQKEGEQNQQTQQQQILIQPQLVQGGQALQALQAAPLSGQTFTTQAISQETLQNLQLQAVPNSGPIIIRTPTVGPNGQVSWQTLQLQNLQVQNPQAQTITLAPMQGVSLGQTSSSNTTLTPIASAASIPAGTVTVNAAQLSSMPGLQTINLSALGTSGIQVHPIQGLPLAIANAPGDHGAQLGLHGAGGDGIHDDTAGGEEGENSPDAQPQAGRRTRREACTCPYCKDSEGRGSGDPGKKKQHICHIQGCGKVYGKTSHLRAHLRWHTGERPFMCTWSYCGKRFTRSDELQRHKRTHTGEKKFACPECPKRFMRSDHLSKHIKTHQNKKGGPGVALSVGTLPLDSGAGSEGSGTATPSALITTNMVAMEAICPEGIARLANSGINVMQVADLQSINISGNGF
Chain of Signal transducer and activator of transcription 3 (Homo sapiens) (P40763 whole entry, looked up): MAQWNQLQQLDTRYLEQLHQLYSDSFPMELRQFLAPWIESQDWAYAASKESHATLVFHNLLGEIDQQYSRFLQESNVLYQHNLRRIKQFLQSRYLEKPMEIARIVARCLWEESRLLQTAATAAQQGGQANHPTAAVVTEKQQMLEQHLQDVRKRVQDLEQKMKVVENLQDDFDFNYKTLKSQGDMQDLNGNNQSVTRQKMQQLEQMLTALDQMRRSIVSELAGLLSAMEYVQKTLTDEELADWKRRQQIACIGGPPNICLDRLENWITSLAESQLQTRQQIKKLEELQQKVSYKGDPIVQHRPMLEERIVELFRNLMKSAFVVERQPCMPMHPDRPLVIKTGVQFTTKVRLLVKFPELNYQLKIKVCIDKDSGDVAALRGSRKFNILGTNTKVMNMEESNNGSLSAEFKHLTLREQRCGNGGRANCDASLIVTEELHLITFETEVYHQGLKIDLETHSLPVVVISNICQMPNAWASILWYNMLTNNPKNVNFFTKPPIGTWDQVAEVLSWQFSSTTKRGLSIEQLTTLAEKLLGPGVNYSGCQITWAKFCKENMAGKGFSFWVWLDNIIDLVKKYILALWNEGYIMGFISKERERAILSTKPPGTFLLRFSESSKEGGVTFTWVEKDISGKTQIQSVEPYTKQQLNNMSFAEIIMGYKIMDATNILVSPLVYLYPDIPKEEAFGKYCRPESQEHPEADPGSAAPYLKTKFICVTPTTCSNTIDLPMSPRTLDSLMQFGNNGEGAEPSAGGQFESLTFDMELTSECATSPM
Chain of Heat shock factor protein 1 (Homo sapiens) (Q00613 whole entry, looked up): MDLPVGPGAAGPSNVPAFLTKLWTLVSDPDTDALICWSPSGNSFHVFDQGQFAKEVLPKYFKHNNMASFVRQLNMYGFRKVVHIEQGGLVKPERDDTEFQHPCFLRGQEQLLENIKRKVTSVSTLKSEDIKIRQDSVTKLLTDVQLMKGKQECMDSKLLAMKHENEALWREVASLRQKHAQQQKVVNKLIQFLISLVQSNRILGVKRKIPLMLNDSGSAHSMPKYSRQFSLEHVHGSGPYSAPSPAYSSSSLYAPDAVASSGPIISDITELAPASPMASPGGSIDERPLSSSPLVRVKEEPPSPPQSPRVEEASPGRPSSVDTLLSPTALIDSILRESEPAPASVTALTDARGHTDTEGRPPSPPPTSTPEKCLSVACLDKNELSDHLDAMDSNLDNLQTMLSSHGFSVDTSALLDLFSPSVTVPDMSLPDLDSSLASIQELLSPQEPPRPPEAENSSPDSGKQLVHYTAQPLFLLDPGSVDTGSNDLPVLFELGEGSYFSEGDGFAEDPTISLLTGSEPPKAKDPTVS
Chain of Hepatocyte nuclear factor 3-beta (Homo sapiens) (Q9Y261 whole entry, looked up): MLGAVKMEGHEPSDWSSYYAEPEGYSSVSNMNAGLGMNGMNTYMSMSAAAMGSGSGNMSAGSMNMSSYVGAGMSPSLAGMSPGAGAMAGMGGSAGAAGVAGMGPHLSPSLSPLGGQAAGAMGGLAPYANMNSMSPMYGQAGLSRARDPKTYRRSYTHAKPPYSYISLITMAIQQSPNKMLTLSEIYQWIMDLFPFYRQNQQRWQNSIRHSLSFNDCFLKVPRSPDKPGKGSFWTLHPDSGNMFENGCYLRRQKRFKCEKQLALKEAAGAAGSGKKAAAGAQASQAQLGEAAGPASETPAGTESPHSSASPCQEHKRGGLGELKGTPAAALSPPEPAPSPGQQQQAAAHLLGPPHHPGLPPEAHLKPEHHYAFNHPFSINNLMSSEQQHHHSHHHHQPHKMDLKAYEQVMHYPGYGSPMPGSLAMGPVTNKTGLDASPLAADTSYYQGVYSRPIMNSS
Chain of Androgen receptor (Homo sapiens) (P10275 whole entry, looked up, the tested form may be a part): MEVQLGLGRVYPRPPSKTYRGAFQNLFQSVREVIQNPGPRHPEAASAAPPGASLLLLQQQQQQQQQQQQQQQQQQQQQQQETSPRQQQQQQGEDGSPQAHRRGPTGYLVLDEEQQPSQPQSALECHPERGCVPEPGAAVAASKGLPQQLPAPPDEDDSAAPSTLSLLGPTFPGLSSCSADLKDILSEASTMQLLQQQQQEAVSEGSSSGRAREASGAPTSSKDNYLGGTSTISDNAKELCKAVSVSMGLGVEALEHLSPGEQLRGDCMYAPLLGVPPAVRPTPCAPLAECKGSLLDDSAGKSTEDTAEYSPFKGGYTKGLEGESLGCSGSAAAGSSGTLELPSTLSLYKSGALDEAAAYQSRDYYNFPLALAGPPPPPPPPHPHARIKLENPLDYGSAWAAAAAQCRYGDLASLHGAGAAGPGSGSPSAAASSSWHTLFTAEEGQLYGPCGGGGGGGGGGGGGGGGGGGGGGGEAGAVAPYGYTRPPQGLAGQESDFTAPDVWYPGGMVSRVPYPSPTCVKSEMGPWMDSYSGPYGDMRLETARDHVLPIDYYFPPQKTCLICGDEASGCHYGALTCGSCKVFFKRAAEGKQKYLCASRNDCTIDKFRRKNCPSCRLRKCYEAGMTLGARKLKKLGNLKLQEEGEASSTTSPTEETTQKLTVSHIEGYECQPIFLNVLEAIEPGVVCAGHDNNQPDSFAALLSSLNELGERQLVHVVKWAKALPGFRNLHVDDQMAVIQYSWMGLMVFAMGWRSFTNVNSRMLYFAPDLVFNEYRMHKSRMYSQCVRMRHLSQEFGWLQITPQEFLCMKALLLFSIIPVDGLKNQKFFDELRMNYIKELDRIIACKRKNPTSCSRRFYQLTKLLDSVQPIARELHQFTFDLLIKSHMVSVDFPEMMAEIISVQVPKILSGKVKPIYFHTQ

Clc1ccc(-c2ccccc2)cc1
active: [14] 42.7 µM | [16] 117 µM
not listed: [20]
inactive: all other assays above

Cl/C=C\CCl
not listed: [20]
inactive: all other assays above

N#CCNCC#N
not listed: [20]
inactive: all other assays above

O=[N+]([O-])c1ccc(Cl)cc1
not listed: [20]
inactive: all other assays above

Cc1cc(C)c(C2=C(OC(=O)CC(C)(C)C)C3(CCCC3)OC2=O)c(C)c1
active: [1] 127 µM | [2] 28.5 µM | [13] 170 µM | [14] 7.83 µM | [16] 88.6 µM | [17] 166 µM
not listed: [20]
inactive: all other assays above

C=CCN(CC=C)C(=O)C(Cl)Cl
active: [14] 43.9 µM
not listed: [20]
inactive: all other assays above

CN(N=O)c1ccccc1
not listed: [20]
inactive: all other assays above

C[C@]12CC[C@H](O)C[C@H]1CC[C@@H]1[C@@H]2C[C@@H](O)[C@]2(C)[C@@H](C3=CC(=O)OC3)CC[C@]12O
active: [1] 3.11 µM | [3] 0.865 µM | [8] 8.76 µM | [10] 8.56 µM | [11] 7.98 µM | [13] 2.96 µM | [14] 1.87 µM | [16] 1.28 µM | [17] 1.74 µM
inactive: all other assays above

O=[N+]([O-])C=Cc1ccccc1
active: [1] 20 µM | [2] 29.6 µM | [3] 21.4 µM | [4] 44.2 µM | [6] 25.5 µM | [9] 22.7 µM | [10] 33.4 µM | [11] 22.1 µM | [13] 11.4 µM | [14] 56.8 µM | [15] 20.1 µM | [16] 21.2 µM | [18] 33.4 µM
inactive: [5] | [7] | [8] | [12] | [17] | [19]

CC1OC(C)OC(C)O1 (stereo unspecified)
not listed: [20]
inactive: all other assays above
